For 21 compounds, growth inhibition results are on record in PubChem BioAssay (NCI).

Test [1] can be described thus: NCI Yeast Anticancer Drug Screen. Data for the rad50 strain (AID 155).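 Note: 0% = growth of vehicle-only cultures of the same strain.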 The conditions noted are these: S. cerevisiae rad50 strain growth inhibition; at 50.0 µM; active compounds read high. The method, boiled down: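 DNA repair mutant yeast, compound exposure, growth read-out; inhibition is taken relative to vehicle.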
A short description of test [2]: NCI Yeast Anticancer Drug Screen. Data for the mec2-1 strain (AID 157). The conditions noted are these: S. cerevisiae mec2-1 strain, at 50.0 µM, active compounds read high. The method, boiled down: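 Compounds were applied to mec2-1 yeast cells. Their growth was then compared with that of vehicle-treated cultures to give growth inhibition.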
Test [3] is described as follows: NCI Yeast Anticancer Drug Screen. Data for the sgs1 mgt1 strain (AID 161).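 Note: 0% = growth of cultures given vehicle only.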 The following applies: S. cerevisiae sgs1 mgt1 strain, at 50.0 µM, active compounds read high. The method, boiled down: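 Compounds are added to genetically altered yeast, and growth is compared with cultures given vehicle alone to give percent inhibition.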
Test [4] in a line: NCI Yeast Anticancer Drug Screen. Data for the cln2 rad14 strain (AID 165).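 Note: 0% = growth equal to vehicle treated cultures.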 The following applies: S. cerevisiae cln2 rad14 strain, at 50.0 µM, active compounds read high. The method, boiled down: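 Strain: cln2 rad14 yeast, altered in cell cycle control and DNA damage repair. Read-out: growth inhibition vs vehicle.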
A short description of test [5]: NCI Yeast Anticancer Drug Screen. Data for the bub3 strain (AID 167). The conditions noted are these: S. cerevisiae bub3 mutant strain, at 50.0 µM, active compounds read high. The method, boiled down: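 In this screen, a yeast mutant lacking normal mitotic checkpoint function is challenged with compound. Relative growth versus vehicle gives the inhibition value.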
Test [6] in a line: NCI Yeast Anticancer Drug Screen. Data for the mlh1 rad18 strain (AID 175). The following applies: S. cerevisiae mlh1 rad18 strain growth inhibition; at 50.0 µM; active compounds read high. The method, boiled down: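 A repair-deficient yeast strain is exposed to test compound, and growth is scored relative to vehicle-treated controls.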

This is part of a sample that, as a whole, favours compounds with a hit. Of some 79,000 tested, about 15% had one in any assay. A number with no mark means an inactive call. Active and inactive are the calls of the source. Cut-off read from the data, not from the text of the source: active = growth inhibition above about 70%; inactive = the rest. Where a SMILES comes first, the peptide text is derived from it. [ ]: non-standard residue; d: D form. Hiv = CC(C)[C@H](O)C(=O)O

Turning to `N#C/C(=C\c1ccc(F)cc1)C(=O)O`, the growth inhibition was 13.2% in test [1]; 0.8% in test [2]; -7.9% in test [3]; 4.2% in test [4]; 8.5% in test [5]; 18.4% in test [6].
For the compound `COC(=O)C1CC2(C(=O)OC)CC(C(=O)OC)(CC(C(=O)OC)C2=O)C1=O` (stereo unspecified), the growth inhibition in test [1] was 9.55%; in test [2], -0.15%; in test [3], 14.1%; in test [4], 11.9%; in test [5], 18.5%; in test [6], 3.55%.
On to `CC(C)(C)c1ccc2c(c1)C(O)(C#Cc1ccccc1)c1ccccc1C2(O)C#Cc1ccccc1` (stereo unspecified), for which the growth inhibition in test [1] was 11.6%; in test [2], -7.5%; in test [3], 1.5%; in test [4], 9.35%; in test [5], 0.05%; in test [6], 14.1%.
In the case of `CC(C)[C@@H]1OC(=O)[C@@H](C)NC(=O)[C@@H]2CCCN2C1=O` (cyclo([Hiv]-Pro-[dA])), the growth inhibition in test [1] was -38.2%; in test [2] it was -6.75%; in test [3], -15.1%; in test [4], 5.95%; in test [5], -22.6%; in test [6], -16.4%.
Consider `CC1(C)OC2C(COC(=O)c3ccc([N+](=O)[O-])cc3)OC(NC(=O)N(CCCl)N=O)C2O1` (stereo unspecified), for which the growth inhibition is -34.4% in test [1]; -21.2% in test [2]; -20.9% in test [3]; -11.2% in test [4]; -36.5% in test [5]; 81.5% (active) in test [6].
As to `CCC1(CN(C)C)CC/C(=C\c2ccc(OC)cc2)C1=O` (stereo unspecified), the growth inhibition in test [1] is 8.8%; in test [2], 4.1%; in test [3], -9.2%; in test [4] it was -6.1%; in test [5], -5.8%; in test [6], 27.3%.
Consider `CC(=O)OCCNc1ccccc1`, for which the growth inhibition in test [1] is -5.05%; in test [2], 0.2%; in test [3], 10.2%; in test [4], -5%; in test [5], -2.75%; in test [6], 20.3%.
With `Cc1cc(OCCOC(=O)Nc2ccccc2C(F)(F)F)cc(C)c1Cl`, the growth inhibition in test [1] was -7.6%; in test [2], -5.2%; in test [3], -3.35%; in test [4], -44.4%; in test [5] it was -3.5%; in test [6], 10.8%.
Turning to `Cc1c(C#N)c2n(c1C)CC(=O)N2`, the growth inhibition is 7.85% in test [1]; 0.45% in test [2]; 2.8% in test [3]; -0.85% in test [4]; -20.4% in test [5]; -33.9% in test [6].
Take `CCOC(=O)C(N)CSSCC(N)C(=O)OCC` (stereo unspecified): the growth inhibition in test [1] was 5.55%; in test [2], -3.35%; in test [3] it was -4.4%; in test [4], -11.6%; in test [5] it was 8.95%; in test [6], -4.85%.
Turning to `C(/C=C/c1csnn1)=C\c1ccccc1`, the growth inhibition in test [1] was 8.9%; in test [2], 8.85%; in test [3], -4.2%; in test [4], 15.8%; in test [5] it was 2.35%; in test [6], 0.5%.
In the case of `c1ccc2cc(CCc3cc4ccccc4cn3)ncc2c1`, the growth inhibition in test [1] was 10.2%; in test [2], 11.4%; in test [3], 7%; in test [4], -16.1%; in test [5] it was 24.4%; in test [6] it was 25.6%.
In the case of `CC1(C)OP2(O)(OC(C)(C)c3ccccc32)c2ccccc21`, the growth inhibition in test [1] was 31.1%; in test [2] it was 5.6%; in test [3] it was 12.3%; in test [4] it was 1.8%; in test [5], 6.85%; in test [6], 24.1%.
For `CCCCCCCCC(=O)N1CCOCC1`, the growth inhibition was 17.4% in test [1]; 7.15% in test [2]; 18.3% in test [3]; 16.4% in test [4]; -0.8% in test [5]; 8.8% in test [6].
Consider `S=c1nc(NCc2ccccc2)[nH]c2[nH]ncc12`, for which the growth inhibition in test [1] is -6.55%; in test [2], -17.2%; in test [3], -1.6%; in test [4], -17.2%; in test [5], -21%; in test [6], -2.55%.
As for `O=NC1C(Cl)C2CC1C1COCC21` (stereo unspecified), the growth inhibition is -16% in test [1]; -9.55% in test [2]; -9.05% in test [3]; -30.1% in test [4]; 1% in test [5]; -7.05% in test [6].
Regarding `COc1cc(CCNC2=CC(=O)c3cccnc3C2=O)ccc1O`, the growth inhibition in test [1] is 36.4%; in test [2], 24.1%; in test [3], 40.2%; in test [4] it was 11.8%; in test [5] it was 3.8%; in test [6], 48.2%.
As to `COC(=O)c1cccc2c1ccc1ccc3ccccc3c12`, the growth inhibition in test [1] is -7.9%; in test [2], -19.4%; in test [3] it was -7.05%; in test [4] it was -84.5%; in test [5], -10.2%; in test [6], -17.9%.
Regarding `CC(C)(C)[Si](C)(C)OC1CCOC1(O)c1ccccn1` (stereo unspecified), the growth inhibition in test [1] is 5.75%; in test [2], 0.65%; in test [3], 29.6%; in test [4], 37.1%; in test [5], 35.8%; in test [6] it was -8.2%.
Regarding `O=C(O)c1ccccc1C(=O)CCC(=O)c1ccccc1C(=O)O`, the growth inhibition was -43.5% in test [1]; -6.75% in test [2]; 14.3% in test [3]; -8.95% in test [4]; -0.05% in test [5]; 1.25% in test [6].
On to `CCOC(=O)C(C(=O)OCC)C(c1ccccc1)c1ccccc1OC` (stereo unspecified), for which the growth inhibition in test [1] was 6.9%; in test [2] it was 12%; in test [3], 4.15%; in test [4] it was 17%; in test [5], 12.3%; in test [6], -9.55%.
